Test results taken from publication PMC7862700, “An all-to-all approach to the identification of sequence-specific readers for epigenetic DNA modifications on cytosine”.

What was measured:
Experiment in all cases: DAPPL (digital affinity profiling via proximity ligation, sequencing); 10 mM Tris-HCl pH 7.5, 50 mM NaCl, 1 mM DTT, 4% glycerol, room temperature, 30 min; GST-TFs on glutathione beads, 16-mer random dsDNA library, 0.1% formaldehyde crosslink after washing; high values mean tight binding
Details in all cases: protein: recombinant; tags: N-terminal GST; dsDNA, one strand shown
FLI1 = target: T1, FLI1 (Homo sapiens, UniProt Q01543 1-452)
T1 sequence: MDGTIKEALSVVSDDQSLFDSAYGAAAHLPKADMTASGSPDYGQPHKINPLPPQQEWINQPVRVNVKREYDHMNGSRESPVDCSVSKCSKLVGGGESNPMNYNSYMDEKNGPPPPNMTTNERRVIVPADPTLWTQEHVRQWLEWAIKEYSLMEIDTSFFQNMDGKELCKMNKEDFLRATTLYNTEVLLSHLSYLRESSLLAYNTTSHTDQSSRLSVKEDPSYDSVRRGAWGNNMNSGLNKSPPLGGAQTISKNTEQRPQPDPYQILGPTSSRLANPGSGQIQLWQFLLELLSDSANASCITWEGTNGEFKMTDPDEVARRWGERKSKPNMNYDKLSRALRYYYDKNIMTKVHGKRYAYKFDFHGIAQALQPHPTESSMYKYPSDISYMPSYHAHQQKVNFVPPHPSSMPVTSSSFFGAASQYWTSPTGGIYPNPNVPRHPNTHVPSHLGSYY
In short: (§1)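 Human transcription factors were made in yeast as GST fusions, captured on glutathione beads and barcoded with DNA. With a tag-only sample included, the pool was incubated with 200 nmole of a random double-stranded 16-mer DNA library in Tris/NaCl/DTT/glycerol buffer at room temperature for 30 min, then crosslinked with 0.1% formaldehyde after washing, ligated by proximity, amplified and sequenced. For binding signal, each hexamer's read frequency for a factor is divided by its frequency for the tag-only sample.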

ELK1 = target: T2, ELK1 (Homo sapiens, UniProt P19419 1-428)
T2 sequence: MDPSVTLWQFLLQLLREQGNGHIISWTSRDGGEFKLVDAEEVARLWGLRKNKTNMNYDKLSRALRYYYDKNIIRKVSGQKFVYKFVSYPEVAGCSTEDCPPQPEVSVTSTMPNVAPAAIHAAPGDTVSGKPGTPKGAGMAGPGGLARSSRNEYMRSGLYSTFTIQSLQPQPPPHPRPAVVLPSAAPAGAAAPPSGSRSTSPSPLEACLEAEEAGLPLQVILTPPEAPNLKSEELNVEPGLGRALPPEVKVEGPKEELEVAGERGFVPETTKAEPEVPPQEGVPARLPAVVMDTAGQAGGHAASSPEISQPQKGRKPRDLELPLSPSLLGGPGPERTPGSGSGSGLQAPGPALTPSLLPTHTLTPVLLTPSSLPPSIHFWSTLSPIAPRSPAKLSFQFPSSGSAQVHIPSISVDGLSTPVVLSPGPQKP
In short: as §1

GABPA = target: T3, GABPA (Homo sapiens, UniProt Q06546 1-454)
T3 sequence: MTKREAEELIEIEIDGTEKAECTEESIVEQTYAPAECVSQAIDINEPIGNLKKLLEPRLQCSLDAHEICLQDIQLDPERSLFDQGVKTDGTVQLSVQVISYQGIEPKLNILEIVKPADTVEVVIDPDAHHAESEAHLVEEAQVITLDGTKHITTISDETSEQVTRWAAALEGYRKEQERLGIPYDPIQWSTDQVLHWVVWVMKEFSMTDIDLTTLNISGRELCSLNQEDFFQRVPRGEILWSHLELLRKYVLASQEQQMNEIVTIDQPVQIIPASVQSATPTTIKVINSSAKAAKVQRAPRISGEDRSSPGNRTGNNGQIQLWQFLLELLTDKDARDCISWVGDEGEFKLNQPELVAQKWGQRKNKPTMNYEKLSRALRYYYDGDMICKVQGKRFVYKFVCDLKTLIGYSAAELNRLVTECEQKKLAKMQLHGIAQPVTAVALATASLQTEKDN
In short: as §1

ERG = target: T4, ERG (Homo sapiens, UniProt P11308 1-479)
T4 sequence: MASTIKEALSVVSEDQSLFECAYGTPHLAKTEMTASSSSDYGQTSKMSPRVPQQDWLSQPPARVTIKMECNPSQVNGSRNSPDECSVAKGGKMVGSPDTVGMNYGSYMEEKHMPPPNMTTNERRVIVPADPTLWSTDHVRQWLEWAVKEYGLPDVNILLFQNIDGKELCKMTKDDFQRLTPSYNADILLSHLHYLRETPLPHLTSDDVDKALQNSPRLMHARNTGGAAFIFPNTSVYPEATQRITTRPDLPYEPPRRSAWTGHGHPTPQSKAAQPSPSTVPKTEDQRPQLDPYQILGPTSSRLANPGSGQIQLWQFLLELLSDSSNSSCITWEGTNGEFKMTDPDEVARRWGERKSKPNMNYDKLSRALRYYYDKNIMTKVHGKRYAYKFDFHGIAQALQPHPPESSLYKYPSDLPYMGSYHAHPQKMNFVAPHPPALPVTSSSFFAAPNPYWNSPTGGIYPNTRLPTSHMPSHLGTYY
In short: as §1

ELF1 = ELF1 (Homo sapiens, UniProt P32519 1-619)
ELF1, sequence (P32519 whole entry): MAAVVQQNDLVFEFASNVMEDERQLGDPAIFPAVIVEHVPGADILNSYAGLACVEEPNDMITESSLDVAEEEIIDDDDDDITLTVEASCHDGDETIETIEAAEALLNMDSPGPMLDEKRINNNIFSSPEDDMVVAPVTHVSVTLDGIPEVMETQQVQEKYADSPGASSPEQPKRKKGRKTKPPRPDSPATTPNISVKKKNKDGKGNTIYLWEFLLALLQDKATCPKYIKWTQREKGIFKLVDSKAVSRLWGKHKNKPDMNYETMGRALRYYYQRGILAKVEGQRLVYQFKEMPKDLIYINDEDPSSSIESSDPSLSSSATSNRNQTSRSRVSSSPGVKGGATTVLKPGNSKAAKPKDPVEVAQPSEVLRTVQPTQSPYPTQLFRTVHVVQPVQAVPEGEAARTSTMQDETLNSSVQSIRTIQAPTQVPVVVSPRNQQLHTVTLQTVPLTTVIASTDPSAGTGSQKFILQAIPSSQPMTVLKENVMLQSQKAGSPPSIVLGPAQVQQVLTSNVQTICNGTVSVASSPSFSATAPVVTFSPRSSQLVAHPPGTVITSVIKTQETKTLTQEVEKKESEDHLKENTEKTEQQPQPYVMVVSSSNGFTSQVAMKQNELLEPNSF
In short: as §1

EHF = target: T5, EHF (Homo sapiens, UniProt Q9NZC4 1-300)
T5 sequence: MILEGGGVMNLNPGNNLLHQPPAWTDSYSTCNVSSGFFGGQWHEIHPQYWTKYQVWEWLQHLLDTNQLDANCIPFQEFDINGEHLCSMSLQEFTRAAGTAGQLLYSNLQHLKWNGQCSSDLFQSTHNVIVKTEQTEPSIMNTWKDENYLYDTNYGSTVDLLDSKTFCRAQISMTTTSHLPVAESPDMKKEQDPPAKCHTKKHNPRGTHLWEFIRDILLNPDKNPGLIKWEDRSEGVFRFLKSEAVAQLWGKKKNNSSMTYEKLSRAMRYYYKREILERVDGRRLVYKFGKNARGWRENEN
In short: as §1

SPIB = SPIB (Homo sapiens, UniProt Q01892 1-262)
SPIB, sequence (Q01892 whole entry): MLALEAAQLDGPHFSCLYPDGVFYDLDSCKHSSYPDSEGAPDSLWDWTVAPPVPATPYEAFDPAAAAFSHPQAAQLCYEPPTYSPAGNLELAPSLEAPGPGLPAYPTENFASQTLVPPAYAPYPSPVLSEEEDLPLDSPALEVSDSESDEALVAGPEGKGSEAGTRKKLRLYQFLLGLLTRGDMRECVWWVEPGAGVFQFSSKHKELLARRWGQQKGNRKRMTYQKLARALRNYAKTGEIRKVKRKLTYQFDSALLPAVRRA
In short: as §1

ELK3 = target: T6, ELK3 (Homo sapiens, UniProt P41970 1-407)
T6 sequence: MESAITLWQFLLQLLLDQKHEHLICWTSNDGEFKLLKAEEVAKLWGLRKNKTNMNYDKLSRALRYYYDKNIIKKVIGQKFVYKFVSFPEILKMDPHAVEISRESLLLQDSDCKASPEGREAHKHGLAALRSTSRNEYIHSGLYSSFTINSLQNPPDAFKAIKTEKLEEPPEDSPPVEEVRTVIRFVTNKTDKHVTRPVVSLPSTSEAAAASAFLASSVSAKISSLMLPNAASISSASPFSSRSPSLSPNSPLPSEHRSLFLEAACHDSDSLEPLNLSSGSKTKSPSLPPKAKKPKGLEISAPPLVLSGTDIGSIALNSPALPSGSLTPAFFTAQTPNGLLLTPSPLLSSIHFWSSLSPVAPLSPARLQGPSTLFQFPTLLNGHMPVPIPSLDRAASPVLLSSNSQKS
In short: as §1

SPI1 = SPI1 (Homo sapiens, UniProt P17947 1-270)
In short: as §1

With ATCTGA the binding signal (FLI1) was 1.08 fold enrichment (6-mer frequency, TF over GST control), the binding signal (ELK1) was 1.08 fold enrichment (6-mer frequency, TF over GST control) and the binding signal (GABPA) was 1.21 fold enrichment (6-mer frequency, TF over GST control). For the same sequence, the binding signal (ERG) was 1.07 fold enrichment (6-mer frequency, TF over GST control), the binding signal (ELF1) was 1.16 fold enrichment (6-mer frequency, TF over GST control) and the binding signal (EHF) was 1.17 fold enrichment (6-mer frequency, TF over GST control). The binding signal (SPIB) was 1.17 fold enrichment (6-mer frequency, TF over GST control) and the binding signal (ELK3) was 1.2 fold enrichment (6-mer frequency, TF over GST control).
AAGCAA was tested, and the binding signal (FLI1) was 1.03 fold enrichment (6-mer frequency, TF over GST control), the binding signal (ELK1) was 1.08 fold enrichment (6-mer frequency, TF over GST control) and the binding signal (GABPA) was 1.07 fold enrichment (6-mer frequency, TF over GST control). The binding signal (ERG) was 1.02 fold enrichment (6-mer frequency, TF over GST control), the binding signal (ELF1) was 1.06 fold enrichment (6-mer frequency, TF over GST control) and the binding signal (EHF) was 1.02 fold enrichment (6-mer frequency, TF over GST control). For the same sequence, the binding signal (SPIB) was 1.02 fold enrichment (6-mer frequency, TF over GST control).
With CATGGG the binding signal (FLI1) was 1.04 fold enrichment (6-mer frequency, TF over GST control), the binding signal (ELK1) was 1.07 fold enrichment (6-mer frequency, TF over GST control) and the binding signal (GABPA) was 1.04 fold enrichment (6-mer frequency, TF over GST control). For the same sequence, the binding signal (ERG) was 1.07 fold enrichment (6-mer frequency, TF over GST control), the binding signal (ELF1) was 1.05 fold enrichment (6-mer frequency, TF over GST control) and the binding signal (EHF) was 1.03 fold enrichment (6-mer frequency, TF over GST control). For the same sequence, the binding signal (SPI1) was 1.03 fold enrichment (6-mer frequency, TF over GST control) and the binding signal (ELK3) was 1.09 fold enrichment (6-mer frequency, TF over GST control).
In the case of CAACAA, the binding signal (FLI1) is reported as 1.08 fold enrichment (6-mer frequency, TF over GST control), the binding signal (ELK1) is reported as 1.08 fold enrichment (6-mer frequency, TF over GST control) and the binding signal (GABPA) is reported as 1.1 fold enrichment (6-mer frequency, TF over GST control). For the same sequence, the binding signal (ERG) was 1.01 fold enrichment (6-mer frequency, TF over GST control), the binding signal (ELF1) was 1.06 fold enrichment (6-mer frequency, TF over GST control) and the binding signal (EHF) was 1.05 fold enrichment (6-mer frequency, TF over GST control). The binding signal (SPI1) was 1.02 fold enrichment (6-mer frequency, TF over GST control) and the binding signal (ELK3) was 1.12 fold enrichment (6-mer frequency, TF over GST control).
In the case of TTGAGC, the binding signal (FLI1) is reported as 1.22 fold enrichment (6-mer frequency, TF over GST control), the binding signal (ELK1) is reported as 1.01 fold enrichment (6-mer frequency, TF over GST control) and the binding signal (GABPA) is reported as 1.17 fold enrichment (6-mer frequency, TF over GST control). For the same sequence, the binding signal (ERG) was 1.12 fold enrichment (6-mer frequency, TF over GST control), the binding signal (ELF1) was 1.02 fold enrichment (6-mer frequency, TF over GST control) and the binding signal (EHF) was 1.06 fold enrichment (6-mer frequency, TF over GST control). The binding signal (SPIB) was 1.11 fold enrichment (6-mer frequency, TF over GST control).
For TATGTG, the binding signal (FLI1) was 1 fold enrichment (6-mer frequency, TF over GST control), the binding signal (ELK1) was 1.08 fold enrichment (6-mer frequency, TF over GST control) and the binding signal (GABPA) was 1.05 fold enrichment (6-mer frequency, TF over GST control). For the same sequence, the binding signal (ERG) was 1.06 fold enrichment (6-mer frequency, TF over GST control), the binding signal (ELF1) was 1.06 fold enrichment (6-mer frequency, TF over GST control) and the binding signal (EHF) was 1.07 fold enrichment (6-mer frequency, TF over GST control). The binding signal (SPIB) was 1.05 fold enrichment (6-mer frequency, TF over GST control).
ACGACG was tested, and the binding signal (FLI1) was 1.15 fold enrichment (6-mer frequency, TF over GST control), the binding signal (ELK1) was 1.15 fold enrichment (6-mer frequency, TF over GST control) and the binding signal (GABPA) was 1.22 fold enrichment (6-mer frequency, TF over GST control). For the same sequence, the binding signal (ERG) was 1.1 fold enrichment (6-mer frequency, TF over GST control), the binding signal (ELF1) was 1.09 fold enrichment (6-mer frequency, TF over GST control) and the binding signal (EHF) was 1.1 fold enrichment (6-mer frequency, TF over GST control). For the same sequence, the binding signal (SPI1) was 1.11 fold enrichment (6-mer frequency, TF over GST control) and the binding signal (ELK3) was 1.15 fold enrichment (6-mer frequency, TF over GST control).
CACGAA was tested, and the binding signal (FLI1) was 1.05 fold enrichment (6-mer frequency, TF over GST control), the binding signal (ELK1) was 1.15 fold enrichment (6-mer frequency, TF over GST control) and the binding signal (GABPA) was 1.19 fold enrichment (6-mer frequency, TF over GST control). For the same sequence, the binding signal (ERG) was 1.1 fold enrichment (6-mer frequency, TF over GST control), the binding signal (ELF1) was 1.11 fold enrichment (6-mer frequency, TF over GST control) and the binding signal (EHF) was 1.07 fold enrichment (6-mer frequency, TF over GST control). The binding signal (SPI1) was 1.06 fold enrichment (6-mer frequency, TF over GST control) and the binding signal (ELK3) was 1.03 fold enrichment (6-mer frequency, TF over GST control).
TGCTTA was tested, and the binding signal (FLI1) was 1.04 fold enrichment (6-mer frequency, TF over GST control), the binding signal (ELK1) was 1.06 fold enrichment (6-mer frequency, TF over GST control) and the binding signal (GABPA) was 1.21 fold enrichment (6-mer frequency, TF over GST control). The binding signal (ERG) was 1.15 fold enrichment (6-mer frequency, TF over GST control), the binding signal (ELF1) was 1.13 fold enrichment (6-mer frequency, TF over GST control) and the binding signal (EHF) was 1.08 fold enrichment (6-mer frequency, TF over GST control). For the same sequence, the binding signal (SPIB) was 1.06 fold enrichment (6-mer frequency, TF over GST control) and the binding signal (ELK3) was 1 fold enrichment (6-mer frequency, TF over GST control).
